Legend:
Experiment in all cases: DAPPL (digital affinity profiling via proximity ligation, sequencing); 10 mM Tris-HCl pH 7.5, 50 mM NaCl, 1 mM DTT, 4% glycerol, room temperature, 30 min; GST-TFs on glutathione beads, 16-mer random dsDNA library, 0.1% formaldehyde crosslink after washing; high values mean tight binding
[1] = molecular target: T1, FEV (Homo sapiens, UniProt Q99581 1-238); conditions: protein: recombinant; tags: N-terminal GST; dsDNA, one strand shown
T1 sequence: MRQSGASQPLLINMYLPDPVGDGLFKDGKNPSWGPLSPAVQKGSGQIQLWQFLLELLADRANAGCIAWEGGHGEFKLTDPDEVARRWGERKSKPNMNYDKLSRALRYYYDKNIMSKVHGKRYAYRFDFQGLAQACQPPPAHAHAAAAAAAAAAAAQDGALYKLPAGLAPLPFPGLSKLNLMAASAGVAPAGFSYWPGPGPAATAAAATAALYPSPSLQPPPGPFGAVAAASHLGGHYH
Outline: (§1)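 Yeast served to express human transcription factors as GST fusions, which were then captured on glutathione beads and labelled with DNA barcodes. Pooled with a tag-only sample, they were incubated with 200 nmole of a 16-mer random double-stranded DNA library for 30 min at room temperature in Tris/NaCl/DTT/glycerol buffer, washed, crosslinked with 0.1% formaldehyde, ligated by proximity, amplified by PCR and sequenced. Dividing each hexamer's read frequency for a factor by its frequency for the tag-only sample gives the binding signal.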

[2] = molecular target: ETV5 (Homo sapiens, UniProt P41161 1-510); conditions: protein: recombinant; tags: N-terminal GST; dsDNA, one strand shown
ETV5, sequence (P41161 whole entry): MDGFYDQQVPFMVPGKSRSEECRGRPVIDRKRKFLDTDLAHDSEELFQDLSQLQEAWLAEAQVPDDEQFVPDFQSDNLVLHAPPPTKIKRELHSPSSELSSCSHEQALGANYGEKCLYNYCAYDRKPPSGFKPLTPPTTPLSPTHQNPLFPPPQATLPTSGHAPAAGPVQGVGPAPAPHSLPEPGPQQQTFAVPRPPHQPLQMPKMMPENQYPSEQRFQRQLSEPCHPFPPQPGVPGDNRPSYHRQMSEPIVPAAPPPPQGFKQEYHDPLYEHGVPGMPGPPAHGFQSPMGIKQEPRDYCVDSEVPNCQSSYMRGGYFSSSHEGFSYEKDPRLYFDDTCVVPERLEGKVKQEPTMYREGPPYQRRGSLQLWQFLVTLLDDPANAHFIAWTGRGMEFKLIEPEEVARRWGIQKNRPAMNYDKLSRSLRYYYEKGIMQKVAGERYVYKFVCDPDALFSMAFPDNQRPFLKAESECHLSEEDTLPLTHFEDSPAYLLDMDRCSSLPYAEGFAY
Outline: as §1

[3] = molecular target: HSF1 (Homo sapiens, UniProt Q00613 1-529); conditions: protein: recombinant; tags: N-terminal GST; chain copies: 3; dsDNA, one strand shown
HSF1, sequence (Q00613 whole entry): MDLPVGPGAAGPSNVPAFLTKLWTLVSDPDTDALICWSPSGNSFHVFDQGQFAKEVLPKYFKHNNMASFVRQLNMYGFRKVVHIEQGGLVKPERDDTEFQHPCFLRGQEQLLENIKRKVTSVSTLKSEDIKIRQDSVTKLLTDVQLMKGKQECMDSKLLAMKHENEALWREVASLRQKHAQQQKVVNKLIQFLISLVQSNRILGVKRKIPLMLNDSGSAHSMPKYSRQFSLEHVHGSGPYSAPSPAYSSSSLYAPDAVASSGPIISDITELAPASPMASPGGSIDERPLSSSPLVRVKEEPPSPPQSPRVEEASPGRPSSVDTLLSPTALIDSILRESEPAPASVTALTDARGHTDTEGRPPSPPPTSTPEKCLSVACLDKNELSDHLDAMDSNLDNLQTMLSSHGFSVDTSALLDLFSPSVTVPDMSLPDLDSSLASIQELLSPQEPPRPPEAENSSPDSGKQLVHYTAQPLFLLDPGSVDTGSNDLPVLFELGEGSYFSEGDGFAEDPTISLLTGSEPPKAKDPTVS
Outline: as §1

[4] = molecular target: T2, SPIC (Homo sapiens, UniProt Q8N5J4 1-248); conditions: protein: recombinant; tags: N-terminal GST; dsDNA, one strand shown
T2 sequence: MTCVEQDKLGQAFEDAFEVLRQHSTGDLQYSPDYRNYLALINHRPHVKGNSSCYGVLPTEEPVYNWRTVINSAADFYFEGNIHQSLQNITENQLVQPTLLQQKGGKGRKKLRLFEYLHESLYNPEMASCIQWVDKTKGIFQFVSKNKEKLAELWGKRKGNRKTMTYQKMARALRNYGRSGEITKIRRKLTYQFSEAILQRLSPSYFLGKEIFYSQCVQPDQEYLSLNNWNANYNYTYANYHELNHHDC
Outline: as §1

[5] = molecular target: ELF4 (Homo sapiens, UniProt Q99607 1-663); conditions: protein: recombinant; tags: N-terminal GST; dsDNA, one strand shown
ELF4, sequence (Q99607 whole entry): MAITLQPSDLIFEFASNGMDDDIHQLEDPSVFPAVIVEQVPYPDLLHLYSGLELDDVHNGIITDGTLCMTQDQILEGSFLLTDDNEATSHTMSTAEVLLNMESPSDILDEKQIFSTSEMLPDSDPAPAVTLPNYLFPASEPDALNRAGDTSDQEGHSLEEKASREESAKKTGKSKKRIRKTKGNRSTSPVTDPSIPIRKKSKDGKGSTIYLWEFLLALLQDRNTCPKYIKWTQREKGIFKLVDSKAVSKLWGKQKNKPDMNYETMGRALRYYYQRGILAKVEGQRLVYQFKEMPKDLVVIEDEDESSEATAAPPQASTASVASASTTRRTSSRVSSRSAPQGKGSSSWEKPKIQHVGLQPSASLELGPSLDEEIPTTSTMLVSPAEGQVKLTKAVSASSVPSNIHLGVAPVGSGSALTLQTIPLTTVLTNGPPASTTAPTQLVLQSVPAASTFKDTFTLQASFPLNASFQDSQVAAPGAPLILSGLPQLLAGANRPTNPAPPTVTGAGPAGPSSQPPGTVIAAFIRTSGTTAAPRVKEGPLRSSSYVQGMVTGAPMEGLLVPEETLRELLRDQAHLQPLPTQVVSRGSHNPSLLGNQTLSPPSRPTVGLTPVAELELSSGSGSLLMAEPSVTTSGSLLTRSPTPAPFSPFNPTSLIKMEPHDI
Outline: as §1

[6] = molecular target: T3, ELK4 (Homo sapiens, UniProt P28324-2 1-405); conditions: protein: recombinant; tags: N-terminal GST; dsDNA, one strand shown
T3 sequence: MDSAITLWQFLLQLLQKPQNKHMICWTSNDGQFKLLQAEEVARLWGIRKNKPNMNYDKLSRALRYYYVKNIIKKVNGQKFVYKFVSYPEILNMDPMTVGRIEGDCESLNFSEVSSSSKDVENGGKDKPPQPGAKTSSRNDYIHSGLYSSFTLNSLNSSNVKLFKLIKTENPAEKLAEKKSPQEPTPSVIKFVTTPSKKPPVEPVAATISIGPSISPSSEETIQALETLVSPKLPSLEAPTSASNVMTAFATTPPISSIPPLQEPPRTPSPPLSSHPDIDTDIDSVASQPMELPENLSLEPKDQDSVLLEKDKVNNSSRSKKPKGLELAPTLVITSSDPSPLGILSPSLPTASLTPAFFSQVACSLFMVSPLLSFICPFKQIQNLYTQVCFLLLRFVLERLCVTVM
Outline: as §1

[7] = molecular target: T4, ETV2 (Homo sapiens, UniProt O00321 1-342); conditions: protein: recombinant; tags: N-terminal GST; dsDNA, one strand shown
T4 sequence: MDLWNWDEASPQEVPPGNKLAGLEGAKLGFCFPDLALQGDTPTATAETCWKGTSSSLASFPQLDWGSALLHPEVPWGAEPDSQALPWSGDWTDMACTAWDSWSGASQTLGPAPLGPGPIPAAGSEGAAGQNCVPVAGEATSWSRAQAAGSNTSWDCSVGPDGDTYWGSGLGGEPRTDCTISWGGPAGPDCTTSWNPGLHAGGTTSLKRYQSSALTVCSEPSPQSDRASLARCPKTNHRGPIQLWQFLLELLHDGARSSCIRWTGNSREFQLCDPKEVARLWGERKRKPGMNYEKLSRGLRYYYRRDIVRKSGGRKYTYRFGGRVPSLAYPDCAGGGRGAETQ
Outline: as §1

[8] = molecular target: T5, ELF3 (Homo sapiens, UniProt P78545 1-371); conditions: protein: recombinant; tags: N-terminal GST; dsDNA, one strand shown
T5 sequence: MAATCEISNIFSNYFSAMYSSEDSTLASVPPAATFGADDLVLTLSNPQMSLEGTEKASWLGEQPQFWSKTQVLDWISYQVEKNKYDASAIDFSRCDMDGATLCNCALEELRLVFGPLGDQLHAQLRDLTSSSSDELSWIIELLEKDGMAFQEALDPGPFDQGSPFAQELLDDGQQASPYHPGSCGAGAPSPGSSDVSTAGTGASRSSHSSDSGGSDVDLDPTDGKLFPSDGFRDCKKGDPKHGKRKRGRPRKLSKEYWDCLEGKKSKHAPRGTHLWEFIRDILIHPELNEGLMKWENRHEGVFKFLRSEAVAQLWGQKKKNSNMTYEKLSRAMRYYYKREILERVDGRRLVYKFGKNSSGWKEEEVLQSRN
Outline: as §1

[9] = molecular target: CRX (Homo sapiens, UniProt O43186 1-299); conditions: protein: recombinant; tags: N-terminal GST; dsDNA, one strand shown
CRX, sequence (O43186 whole entry): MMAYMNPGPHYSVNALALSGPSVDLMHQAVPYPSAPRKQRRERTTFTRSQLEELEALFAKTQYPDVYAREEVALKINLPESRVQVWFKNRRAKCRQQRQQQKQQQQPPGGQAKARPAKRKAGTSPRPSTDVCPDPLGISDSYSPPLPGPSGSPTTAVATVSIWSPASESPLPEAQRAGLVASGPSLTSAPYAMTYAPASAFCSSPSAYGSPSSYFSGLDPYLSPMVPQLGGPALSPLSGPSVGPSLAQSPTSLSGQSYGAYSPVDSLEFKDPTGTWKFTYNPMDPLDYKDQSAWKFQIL
Outline: as §1

[10] = molecular target: ETV1 (Homo sapiens, UniProt P50549 1-477); conditions: protein: recombinant; tags: N-terminal GST; dsDNA, one strand shown
ETV1, sequence (P50549 whole entry): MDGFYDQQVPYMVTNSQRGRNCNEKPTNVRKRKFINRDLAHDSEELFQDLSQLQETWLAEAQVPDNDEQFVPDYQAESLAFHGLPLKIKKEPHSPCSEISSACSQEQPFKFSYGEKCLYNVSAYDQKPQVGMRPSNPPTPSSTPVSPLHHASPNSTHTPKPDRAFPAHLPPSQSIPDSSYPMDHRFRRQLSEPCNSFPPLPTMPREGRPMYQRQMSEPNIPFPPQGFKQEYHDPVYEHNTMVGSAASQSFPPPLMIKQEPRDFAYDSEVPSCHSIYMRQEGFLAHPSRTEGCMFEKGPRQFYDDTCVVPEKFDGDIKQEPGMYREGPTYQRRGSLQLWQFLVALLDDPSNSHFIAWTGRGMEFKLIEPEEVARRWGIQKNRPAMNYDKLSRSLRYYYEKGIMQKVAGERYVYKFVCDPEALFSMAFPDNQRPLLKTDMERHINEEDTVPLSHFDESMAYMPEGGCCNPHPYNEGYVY
Outline: as §1

[11] = molecular target: T6, ERF (Homo sapiens, UniProt P50548 1-548); conditions: protein: recombinant; tags: N-terminal GST; dsDNA, one strand shown
T6 sequence: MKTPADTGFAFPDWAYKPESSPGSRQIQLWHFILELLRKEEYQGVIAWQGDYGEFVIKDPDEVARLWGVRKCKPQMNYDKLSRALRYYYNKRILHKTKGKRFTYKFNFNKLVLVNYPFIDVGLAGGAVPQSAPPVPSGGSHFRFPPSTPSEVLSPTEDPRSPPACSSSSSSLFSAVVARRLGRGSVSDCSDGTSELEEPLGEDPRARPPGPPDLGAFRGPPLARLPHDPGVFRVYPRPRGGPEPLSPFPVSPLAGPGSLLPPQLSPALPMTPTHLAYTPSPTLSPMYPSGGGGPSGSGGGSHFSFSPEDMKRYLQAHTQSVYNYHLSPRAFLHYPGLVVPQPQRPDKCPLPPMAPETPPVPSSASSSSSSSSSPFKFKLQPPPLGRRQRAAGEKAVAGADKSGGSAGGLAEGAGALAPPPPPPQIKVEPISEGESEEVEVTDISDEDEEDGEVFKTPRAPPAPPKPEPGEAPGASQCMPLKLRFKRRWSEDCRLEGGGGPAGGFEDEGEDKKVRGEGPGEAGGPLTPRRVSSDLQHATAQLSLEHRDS
Outline: as §1

[12] = molecular target: T7, ETV3L (Homo sapiens, UniProt Q6ZN32 1-361); conditions: protein: recombinant; tags: N-terminal GST; dsDNA, one strand shown
T7 sequence: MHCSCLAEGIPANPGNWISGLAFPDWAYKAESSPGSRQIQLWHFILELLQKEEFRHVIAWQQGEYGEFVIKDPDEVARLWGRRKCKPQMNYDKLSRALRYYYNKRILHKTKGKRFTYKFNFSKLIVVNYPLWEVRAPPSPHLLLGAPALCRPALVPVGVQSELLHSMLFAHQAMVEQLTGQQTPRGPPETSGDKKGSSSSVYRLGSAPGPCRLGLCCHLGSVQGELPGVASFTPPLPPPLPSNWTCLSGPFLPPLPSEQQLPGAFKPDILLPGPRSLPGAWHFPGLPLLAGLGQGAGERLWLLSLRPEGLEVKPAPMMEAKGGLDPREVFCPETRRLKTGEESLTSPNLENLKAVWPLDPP
Outline: as §1

[13] = molecular target: T8, ETS2 (Homo sapiens, UniProt P15036 1-469); conditions: protein: recombinant; tags: N-terminal GST; dsDNA, one strand shown
T8 sequence: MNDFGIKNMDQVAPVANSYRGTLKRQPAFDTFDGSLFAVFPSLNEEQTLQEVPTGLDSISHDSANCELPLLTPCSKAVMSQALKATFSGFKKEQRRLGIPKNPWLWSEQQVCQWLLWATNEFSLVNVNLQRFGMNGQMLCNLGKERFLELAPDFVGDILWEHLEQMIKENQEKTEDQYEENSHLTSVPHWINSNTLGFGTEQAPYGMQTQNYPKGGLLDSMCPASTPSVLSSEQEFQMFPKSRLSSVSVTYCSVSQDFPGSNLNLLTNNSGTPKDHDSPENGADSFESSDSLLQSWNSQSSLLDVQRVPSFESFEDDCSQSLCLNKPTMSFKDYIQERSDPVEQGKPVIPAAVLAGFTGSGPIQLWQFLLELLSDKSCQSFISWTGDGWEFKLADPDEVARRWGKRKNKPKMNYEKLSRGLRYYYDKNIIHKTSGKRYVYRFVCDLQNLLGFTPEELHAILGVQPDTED
Outline: as §1

[14] = molecular target: T9, SPDEF (Homo sapiens, UniProt O95238 1-335); conditions: protein: recombinant; tags: N-terminal GST; dsDNA, one strand shown
T9 sequence: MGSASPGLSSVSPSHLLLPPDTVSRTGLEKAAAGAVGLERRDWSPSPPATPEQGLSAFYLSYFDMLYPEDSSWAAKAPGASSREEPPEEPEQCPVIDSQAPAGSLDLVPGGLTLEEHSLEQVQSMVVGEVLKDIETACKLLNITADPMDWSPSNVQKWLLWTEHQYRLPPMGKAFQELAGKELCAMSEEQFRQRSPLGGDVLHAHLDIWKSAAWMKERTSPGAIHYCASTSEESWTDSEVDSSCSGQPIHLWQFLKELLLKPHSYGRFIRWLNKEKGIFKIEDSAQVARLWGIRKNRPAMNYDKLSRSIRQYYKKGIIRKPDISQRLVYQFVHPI
Outline: as §1

[15] = molecular target: T10, ETV7 (Homo sapiens, UniProt Q9Y603 1-341); conditions: protein: recombinant; tags: N-terminal GST; dsDNA, one strand shown
T10 sequence: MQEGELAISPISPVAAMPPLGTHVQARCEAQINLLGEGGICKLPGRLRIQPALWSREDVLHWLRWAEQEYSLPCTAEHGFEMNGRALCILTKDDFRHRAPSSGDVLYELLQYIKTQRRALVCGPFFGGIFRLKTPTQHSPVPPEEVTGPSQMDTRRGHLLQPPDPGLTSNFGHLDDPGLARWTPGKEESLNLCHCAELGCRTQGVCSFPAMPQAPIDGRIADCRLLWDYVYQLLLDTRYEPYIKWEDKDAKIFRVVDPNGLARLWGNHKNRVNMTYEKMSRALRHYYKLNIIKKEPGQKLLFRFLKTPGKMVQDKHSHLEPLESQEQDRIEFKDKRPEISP
Outline: as §1

[16] = molecular target: T11, ELF5 (Homo sapiens, UniProt Q9UKW6-2 1-255); conditions: protein: recombinant; tags: N-terminal GST; dsDNA, one strand shown
T11 sequence: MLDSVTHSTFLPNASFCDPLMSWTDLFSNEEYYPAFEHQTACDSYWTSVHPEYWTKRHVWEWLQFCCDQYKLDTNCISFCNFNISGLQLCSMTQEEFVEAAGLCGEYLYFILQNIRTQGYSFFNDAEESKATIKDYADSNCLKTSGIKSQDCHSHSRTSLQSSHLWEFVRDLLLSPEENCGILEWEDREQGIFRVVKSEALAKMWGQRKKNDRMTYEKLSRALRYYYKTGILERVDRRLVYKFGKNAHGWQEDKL
Outline: as §1

[17] = molecular target: T12, ETV3 (Homo sapiens, UniProt P41162-2 1-143); conditions: protein: recombinant; tags: N-terminal GST; dsDNA, one strand shown
T12 sequence: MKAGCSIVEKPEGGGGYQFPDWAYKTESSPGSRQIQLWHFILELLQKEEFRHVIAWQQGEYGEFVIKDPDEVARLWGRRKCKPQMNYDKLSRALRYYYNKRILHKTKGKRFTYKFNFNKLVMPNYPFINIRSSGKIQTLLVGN
Outline: as §1

[18] = molecular target: ETV6 (Homo sapiens, UniProt P41212 1-452); conditions: protein: recombinant; tags: N-terminal GST; dsDNA, one strand shown
ETV6, sequence (P41212 whole entry): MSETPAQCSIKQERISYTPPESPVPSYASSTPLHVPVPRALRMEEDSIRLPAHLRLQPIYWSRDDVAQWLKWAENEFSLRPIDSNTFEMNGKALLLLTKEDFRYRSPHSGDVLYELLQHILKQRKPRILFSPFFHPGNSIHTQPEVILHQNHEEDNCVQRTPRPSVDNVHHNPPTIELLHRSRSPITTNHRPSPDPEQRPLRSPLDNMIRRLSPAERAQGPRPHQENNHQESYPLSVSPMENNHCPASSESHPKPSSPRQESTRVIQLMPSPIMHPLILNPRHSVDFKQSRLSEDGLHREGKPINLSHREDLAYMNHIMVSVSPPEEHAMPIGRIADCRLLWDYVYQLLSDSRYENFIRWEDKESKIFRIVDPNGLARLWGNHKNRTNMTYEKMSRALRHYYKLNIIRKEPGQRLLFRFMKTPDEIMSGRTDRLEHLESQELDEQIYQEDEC
Outline: as §1

CCGATT
binding signal [1]: 1.37 fold enrichment (6-mer frequency, TF over GST control) | binding signal [2]: 1.34 fold enrichment (6-mer frequency, TF over GST control) | binding signal [3]: 1.94 fold enrichment (6-mer frequency, TF over GST control) | binding signal [4]: 1.18 fold enrichment (6-mer frequency, TF over GST control) | binding signal [5]: 1.41 fold enrichment (6-mer frequency, TF over GST control) | binding signal [6]: 1.37 fold enrichment (6-mer frequency, TF over GST control) | binding signal [7]: 1.27 fold enrichment (6-mer frequency, TF over GST control) | binding signal [8]: 1.17 fold enrichment (6-mer frequency, TF over GST control) | binding signal [9]: 2.69 fold enrichment (6-mer frequency, TF over GST control) | binding signal [10]: 1.35 fold enrichment (6-mer frequency, TF over GST control) | binding signal [11]: 1.28 fold enrichment (6-mer frequency, TF over GST control) | binding signal [12]: 1.43 fold enrichment (6-mer frequency, TF over GST control) | binding signal [13]: 1.39 fold enrichment (6-mer frequency, TF over GST control) | binding signal [14]: 1.32 fold enrichment (6-mer frequency, TF over GST control) | binding signal [15]: 1.31 fold enrichment (6-mer frequency, TF over GST control) | binding signal [16]: 1.39 fold enrichment (6-mer frequency, TF over GST control) | binding signal [17]: 1.38 fold enrichment (6-mer frequency, TF over GST control) | binding signal [18]: 1.52 fold enrichment (6-mer frequency, TF over GST control)

From article PMC7862700, “An all-to-all approach to the identification of sequence-specific readers for epigenetic DNA modifications on cytosine”
